AmpC inh no detg = AmpC beta-lactamase inhibition without detergent; P00811; AmpC nitrocefin hydrolysis, absorbance 480 nm, 0.0001% Triton; Potency, µM (doses to about 57.1 µM), for the others: at the top dose activity change, negative = inhibition, usual class: inhibitors; hit rate 0.52% among 330,000;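 note: potency is the fitted concentration of half-maximal effect; plate controls were no compound for no effect and no enzyme for full effect; nearly all actives have a fitted effect of over 20% in size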
Target sequence (P00811 whole entry, looked up): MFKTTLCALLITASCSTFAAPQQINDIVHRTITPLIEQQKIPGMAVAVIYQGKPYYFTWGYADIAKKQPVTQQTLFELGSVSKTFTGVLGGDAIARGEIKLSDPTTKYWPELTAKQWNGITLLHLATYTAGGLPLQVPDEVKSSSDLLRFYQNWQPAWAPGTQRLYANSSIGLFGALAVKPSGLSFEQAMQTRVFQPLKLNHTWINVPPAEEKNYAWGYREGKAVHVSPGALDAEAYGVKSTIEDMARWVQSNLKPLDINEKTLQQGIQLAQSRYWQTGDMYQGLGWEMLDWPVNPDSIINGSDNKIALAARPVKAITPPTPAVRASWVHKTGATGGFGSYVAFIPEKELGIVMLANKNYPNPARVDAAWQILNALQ
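AmpC (5.3 nM in the dispensed reagent) in 20 mM phosphate pH 7.0 with 0.01% (detergent screen) or 0.0001% Triton X-100 was preincubated with compounds for 15 min at room temperature. Nitrocefin was then added from an 800 uM solution, and hydrolysis was followed at 480 nm.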
AMA1-RON2 inh = inhibitors of Plasmodium falciparum AMA1-RON2 interaction. AlphaScreen AMA1-biotinylated RON2 peptide binding. Potency, µM (titrated, usually from 58.2 µM), inactives show at the highest dose activity change, negative = inhibition, hits mostly inhibitors. hit rate 0.2% among 360,000;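 note: potency is the fitted concentration of half-maximal effect; 0% = vehicle wells and -100% = peptide control; nearly all actives have a fitted effect of over 45% in size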
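AMA1 (3D7) with his tag at 25 nM final met compounds first, then biotinylated RON2 peptide at 25 nM; detection used donor plus acceptor beads, 10 µg/mL apiece, read by AlphaScreen after 30 min at room temperature.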
Shiga inhibitor = inhibitors of Shiga toxin in Vero cells; hit rate 9.2% among 290,000; inhibition, % at 38.7 µM; Vero cells, Shiga toxin protein synthesis inhibition reporter; in the data active = inhibition mostly above about 28%, no sharp cut-off; inactive = mostly below about 43%; note: 0% is about no effect
SARS PLpro yeast = inhibitors of SARS-CoV papain-like protease in yeast; AID 485353; hit rate 0.19% among 330,000; Potency, µM (doses to about 32.9 µM), for the others: at the top dose activity, positive = growth rescue, actives largely listed as activators; S. cerevisiae expressing SARS-CoV PLpro, growth rescue; calls by dose curve; note: potency is the fitted concentration of half-maximal effect; 0% is about no effect; nearly all actives have a fitted effect of over 55% in size
AmpC detergent = AmpC beta-lactamase inhibition with detergent present. P00811. AmpC hydrolysis of nitrocefin, absorbance 480 nm, 0.01% Triton. Potency, µM (titrated, usually from 114 µM), inactives show at the top dose activity change, negative = inhibition, usual class: inhibitors. hit rate 0.041% among 370,000. AID 485294;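 note: potency is the fitted concentration of half-maximal effect; 0% = no-compound wells and -100% = no-enzyme wells; nearly all actives have a fitted effect of over 25% in size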
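AmpC (5.3 nM in the dispensed reagent) in 20 mM phosphate pH 7.0 with 0.01% (detergent screen) or 0.0001% Triton X-100 was preincubated with compounds for 15 min at room temperature. Nitrocefin was then added from an 800 uM solution, and hydrolysis was followed at 480 nm.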
Cycloheximide cs = counter-screen for Shiga toxin inhibitors: cycloheximide protein synthesis inhibition | hit rate 12% among 300,000 | cell reporter, cycloheximide protein synthesis inhibition counterscreen | max response, % | AID 2314; in the data active = max response mostly above about 13%, no sharp cut-off; inactive = mostly below about 14%; note: read at 38.3 µM for the half of the compounds with a filed dose; 0% is about no effect
* = called active by the depositor. Many of the other results were omitted from the sample, so hits are more common in it than they were. Unless noted, calls come from the whole dose curve; as a rule, active = well fitted curve in the direction sought with a large enough effect; inconclusive = small, poorly fitted or top-dose-only effect, or another doubt; inactive = no such curve, though single readings can be large; an effect the other way counts as inactive or inconclusive.

Results for CCOC(=O)C1CCCN(C2CC(=O)N(c3cccc(C(F)(F)F)c3)C2=O)C1 (stereo not drawn) ?
AmpC inh no detg: 5%; AMA1-RON2 inh: 7%; Shiga inhibitor: -8; SARS PLpro yeast: -26%; AmpC detergent: -13%; Cycloheximide cs: 11

How did Nc1ccc(/C=C/C(=O)c2cccs2)cc1 do in these assays?
AmpC inh no detg: -23%; AMA1-RON2 inh: 24%; Shiga inhibitor: 68*; SARS PLpro yeast: -4%; AmpC detergent: 9%; Cycloheximide cs: 40*

Results for Cc1ccccc1CSc1ccc(-c2ccc3c(c2)OCO3)nn1 ?
AmpC inh no detg: -18%; AMA1-RON2 inh: -5%; Shiga inhibitor: 82*; SARS PLpro yeast: 6%; AmpC detergent: 1%; Cycloheximide cs: 49*

What do the screens show for `O=C(Nc1ccc(Br)cn1)c1cccc(C(=O)Nc2ccc(Br)cn2)c1`?
AmpC inh no detg: -27%; AMA1-RON2 inh: 4%; Shiga inhibitor: 12; SARS PLpro yeast: -1%; AmpC detergent: inconclusive; Cycloheximide cs: 2

What do the screens show for `CN(CCCNC(=O)c1ccc(N2CCCC2=O)cc1)c1ccccc1`?
AmpC inh no detg: -11%; AMA1-RON2 inh: -8%; Shiga inhibitor: -4; SARS PLpro yeast: 6%; AmpC detergent: inconclusive; Cycloheximide cs: 5

Results for COc1ccc(NC(=S)Nc2ccc(C)c(S(=O)(=O)N3CCCCC3)c2)cc1 ?
AmpC inh no detg: -27%; Shiga inhibitor: 30; SARS PLpro yeast: 6%; AmpC detergent: 1%; Cycloheximide cs: 4

Results for Cc1occc1C(=O)Nc1cccc(C(=O)O)c1 ?
AmpC inh no detg: -2%; AMA1-RON2 inh: 1%; Shiga inhibitor: 34; SARS PLpro yeast: -3%; AmpC detergent: 3%; Cycloheximide cs: 20*

Results for COc1ccc(C2C(C#N)=C3NC(=O)c4c(sc5c4CCCCC5)N3C3=C2C(=O)CC(C)(C)C3)cc1 (stereo not drawn) ?
AmpC inh no detg: -53%; AMA1-RON2 inh: 22%; Shiga inhibitor: 34; SARS PLpro yeast: 1%; AmpC detergent: inconclusive; Cycloheximide cs: -4

Results for CCN(CC)C(=O)Oc1ccc2ccccc2c1Br ?
AmpC inh no detg: 5%; AMA1-RON2 inh: 29%; Shiga inhibitor: 76*; SARS PLpro yeast: -1%; AmpC detergent: -11%; Cycloheximide cs: 25*

What do the screens show for `Cc1oc2cc(Br)c(O)c(Br)c2c1-c1ccccc1`?
AmpC inh no detg: -37%; AMA1-RON2 inh: -7%; Shiga inhibitor: 59*; SARS PLpro yeast: -12%; AmpC detergent: -14%; Cycloheximide cs: 18*

Results for Nc1c2nc(-c3ccccc3Cl)[nH]c(=O)c2nc(=O)n1-c1ccccc1 ?
AmpC inh no detg: inconclusive; AMA1-RON2 inh: 76%; Shiga inhibitor: 58*; SARS PLpro yeast: 1%; AmpC detergent: -13%; Cycloheximide cs: 22*

Results for O=C(Nc1cccc2ccccc12)c1ccccc1 ?
AmpC inh no detg: -20%; AMA1-RON2 inh: -5%; Shiga inhibitor: 96*; SARS PLpro yeast: -1%; AmpC detergent: 2%; Cycloheximide cs: 42*

How did COC(=O)c1c(C)[nH]c(C(=O)CSc2ccc(Cl)cc2)c1C do in these assays?
AmpC inh no detg: -53%; AMA1-RON2 inh: -3%; Shiga inhibitor: 42; SARS PLpro yeast: -3%; AmpC detergent: -10%; Cycloheximide cs: 30*

Results for CC(=C\C(=O)O)/C(=C\c1cccc2ccccc12)C(=O)O ?
AmpC inh no detg: -26%; AMA1-RON2 inh: 0%; Shiga inhibitor: 83*; SARS PLpro yeast: 3%; AmpC detergent: 5%; Cycloheximide cs: 25*

Results for C=CCn1cccc(C(=O)Nc2ccc(C)c(C)c2)c1=O ?
AmpC inh no detg: 33%; AMA1-RON2 inh: -11%; Shiga inhibitor: 107*; SARS PLpro yeast: -4%; AmpC detergent: 2%; Cycloheximide cs: 45*

What do the screens show for `O=C(Nc1ccccc1C(F)(F)F)c1ncoc1-c1ccco1`?
AmpC detergent: 11%

What do the screens show for `CCOc1ccc(OCc2ccc(C(=O)Nc3cc(OC)c(OC)c(OC)c3)o2)cc1`?
AmpC detergent: 9%

Results for O=C(Nc1ccc2c(c1)CCC2)c1cnc(Cl)c(Cl)c1 ?
AmpC inh no detg: -16%; AMA1-RON2 inh: 4%; Shiga inhibitor: 103*; SARS PLpro yeast: -15%; AmpC detergent: 1%; Cycloheximide cs: 67*

What do the screens show for `CCNC(=S)Nc1ccc(N(c2ccccc2)C(C)C)cc1`?
AmpC inh no detg: -3%; AMA1-RON2 inh: 13%; Shiga inhibitor: 57*; SARS PLpro yeast: 0%; AmpC detergent: -13%; Cycloheximide cs: 17*

What do the screens show for `O=C(NCCc1ccccc1)C1CCC(CNS(=O)(=O)c2ccc(F)cc2)CC1` (stereo not drawn)?
AmpC inh no detg: -7%; AMA1-RON2 inh: -10%; Shiga inhibitor: 16; SARS PLpro yeast: 4%; AmpC detergent: 1%; Cycloheximide cs: 16*

How did COCC1CCN(C(=O)c2cc(COc3ccc(F)cc3Cl)on2)C1 (stereo not drawn) do in these assays?
AMA1-RON2 inh: -3%

Results for FC(F)(F)c1cc(Cl)c2nc(-c3ccccc3)cn2c1 ?
AmpC inh no detg: -21%; AMA1-RON2 inh: 15%; Shiga inhibitor: 88*; SARS PLpro yeast: 2%; AmpC detergent: -7%; Cycloheximide cs: 41*

What do the screens show for `Cc1ccc(C(=O)c2cc3ccccc3o2)cc1C`?
AmpC inh no detg: -40%; AMA1-RON2 inh: 28%; Shiga inhibitor: 59*; SARS PLpro yeast: -17%; AmpC detergent: -9%; Cycloheximide cs: 39*

Results for CCSc1nc(=O)n(-c2ccccc2)c(C)c1C(C)=O ?
AmpC inh no detg: inconclusive; AMA1-RON2 inh: 14%; Shiga inhibitor: 33*; SARS PLpro yeast: 0%; AmpC detergent: -2%; Cycloheximide cs: 16*

Results for O=C(NCCOc1ccccc1)C1CCCCC1 ?
AmpC inh no detg: -5%; AMA1-RON2 inh: 0%; Shiga inhibitor: 72*; SARS PLpro yeast: 10%; AmpC detergent: inconclusive; Cycloheximide cs: 29*

What do the screens show for `CCSc1nc(N)c(NC(=O)c2ccc(Br)o2)c(=O)[nH]1`?
AmpC inh no detg: -8%; AMA1-RON2 inh: -18%; Shiga inhibitor: -2; SARS PLpro yeast: 2%; AmpC detergent: -14%; Cycloheximide cs: -2

What do the screens show for `COc1cc(OC)c(NC(=O)CNC(=O)Cn2ccc3ccccc3c2=O)cc1Cl`?
AmpC inh no detg: -5%; AMA1-RON2 inh: 2%; Shiga inhibitor: -7; SARS PLpro yeast: 4%; AmpC detergent: -1%; Cycloheximide cs: -3
